Laboratory results published in the supplement of paper PMC4022240.
± gives the standard deviation.

What was measured:
Assay in all cases: peptide microarray binding signal (635 nm), min-max normalized on array (fraction of array maximum); higher = stronger binding
Conditions in all cases: peptide region: H2B 7-19
[1] = target: T1, HaloTag-ATRX ADD domain (163-292)
T1 chain: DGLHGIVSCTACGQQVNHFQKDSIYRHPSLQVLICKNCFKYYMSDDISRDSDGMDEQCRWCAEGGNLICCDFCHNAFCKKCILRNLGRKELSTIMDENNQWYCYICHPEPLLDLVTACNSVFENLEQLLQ
Protocol: (§1)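 Histone 13-mer peptides were synthesized as cellulose conjugates with a C-terminal 20-atom PEG linker and printed in triplicate on nitrocellulose. The sequence given is the unmodified backbone; PTMs (Kme1/2/3, Kac, Sph/Tph, Rme/Rme2a/Rme2s, Rcit) are listed in the label and the 'peptide modifications' condition. Slides were probed at 4 °C for 1 h with biotin-labelled (HQ)5-HaloTag reader fusions (ATRX-ADD, ING2-PHD) then streptavidin-Alexa647, or with rabbit histone antibodies then anti-rabbit Alexa647. The mean 635 nm signal of the triplicate spots was scaled 0-1 between the lowest and highest values on each array.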

[2] = target: HaloTag-ING2 PHD (mouse Ing2 200-280)
Protocol: as §1

[3] = target: anti-H3K4me3 antibody ab8580
Protocol: as §1

[4] = target: anti-H3K9me3 antibody ab8898
Protocol: as §1

[5] = peptide modifications: H2BK11ac, binder concentration: 1:2,000 dilution
[6] = peptide modifications: H2BK11ac, binder concentration: 1:10,000 dilution
[7] = peptide modifications: H2BK11ac H2BS14ph H2BK16ac, binder concentration: 1:2,000 dilution
[8] = peptide modifications: H2BK11ac H2BS14ph H2BK16ac, binder concentration: 1:10,000 dilution
[9] = peptide modifications: H2BK12ac H2BK15ac, binder concentration: 1:2,000 dilution
[10] = peptide modifications: H2BK12ac H2BK15ac, binder concentration: 1:10,000 dilution
[11] = peptide modifications: H2BK11ac H2BK12ac, binder concentration: 1:2,000 dilution
[12] = peptide modifications: H2BK11ac H2BK12ac, binder concentration: 1:10,000 dilution
[13] = peptide modifications: H2BS14ph H2BK15ac H2BK16ac, binder concentration: 1:2,000 dilution
[14] = peptide modifications: H2BS14ph H2BK15ac H2BK16ac, binder concentration: 1:10,000 dilution

B1: H2B 7-19 A P A P Kac K G S K K A V T (peptide)
chain: APAPKKGSKKAVT
peptide microarray binding signal ([1]; peptide modifications: H2BK11ac, binder concentration: 50 nM): 0.00367 ± 0.00044 | peptide microarray binding signal ([1]; peptide modifications: H2BK11ac, binder concentration: 500 nM): 0.00667 ± 0.0024 | peptide microarray binding signal ([2]; peptide modifications: H2BK11ac, binder concentration: 10 nM): 0.00227 ± 7.3e-05 | peptide microarray binding signal ([2]; peptide modifications: H2BK11ac, binder concentration: 100 nM): 0.00432 ± 0.00029 | peptide microarray binding signal [3, 5]: 0.000264 ± 1.1e-05 | peptide microarray binding signal [3, 6]: 0.000628 ± 6.7e-06 | peptide microarray binding signal [4, 5]: 0.000408 | peptide microarray binding signal [4, 6]: 0.000519 ± 5.6e-06

B2: H2B 7-19 A P A P Kac K G Sph K Kac A V T (peptide)
chain: APAPKKGSKKAVT
peptide microarray binding signal ([1]; peptide modifications: H2BK11ac H2BS14ph H2BK16ac, binder concentration: 50 nM): 0.00207 ± 8.4e-05 | peptide microarray binding signal ([1]; peptide modifications: H2BK11ac H2BS14ph H2BK16ac, binder concentration: 500 nM): 0.00281 ± 2.2e-05 | peptide microarray binding signal ([2]; peptide modifications: H2BK11ac H2BS14ph H2BK16ac, binder concentration: 10 nM): 0.00227 ± 3.4e-05 | peptide microarray binding signal ([2]; peptide modifications: H2BK11ac H2BS14ph H2BK16ac, binder concentration: 100 nM): 0.00128 ± 1.3e-05 | peptide microarray binding signal [3, 7]: 0.000396 ± 1.2e-05 | peptide microarray binding signal [3, 8]: 0.000514 ± 5.5e-06 | peptide microarray binding signal [4, 7]: 0.000242 ± 6.7e-06 | peptide microarray binding signal [4, 8]: 0.000461 ± 8.7e-06

B3: H2B 7-19 A P A P K Kac G S Kac K A V T (peptide)
chain: APAPKKGSKKAVT
peptide microarray binding signal ([1]; peptide modifications: H2BK12ac H2BK15ac, binder concentration: 50 nM): 0.00342 ± 5.6e-05 | peptide microarray binding signal ([1]; peptide modifications: H2BK12ac H2BK15ac, binder concentration: 500 nM): 0.00938 ± 0.0002 | peptide microarray binding signal ([2]; peptide modifications: H2BK12ac H2BK15ac, binder concentration: 10 nM): 0.00609 ± 0.00019 | peptide microarray binding signal ([2]; peptide modifications: H2BK12ac H2BK15ac, binder concentration: 100 nM): 0.00503 ± 0.00011 | peptide microarray binding signal [3, 9]: 0.00285 ± 0.0017 | peptide microarray binding signal [3, 10]: 0.0012 ± 3.2e-05 | peptide microarray binding signal [4, 9]: 0.000966 ± 7.9e-05 | peptide microarray binding signal [4, 10]: 0.000923 ± 9.6e-06

B4: H2B 7-19 A P A P Kac Kac G S K K A V T (peptide)
chain: APAPKKGSKKAVT
peptide microarray binding signal ([1]; peptide modifications: H2BK11ac H2BK12ac, binder concentration: 50 nM): 0.00411 ± 0.00015 | peptide microarray binding signal ([1]; peptide modifications: H2BK11ac H2BK12ac, binder concentration: 500 nM): 0.0031 ± 0.001 | peptide microarray binding signal ([2]; peptide modifications: H2BK11ac H2BK12ac, binder concentration: 10 nM): 0.00603 ± 0.00082 | peptide microarray binding signal ([2]; peptide modifications: H2BK11ac H2BK12ac, binder concentration: 100 nM): 0.00822 ± 0.001 | peptide microarray binding signal [3, 11]: 0.000245 ± 2.6e-06 | peptide microarray binding signal [3, 12]: 0.000913 ± 1.6e-05 | peptide microarray binding signal [4, 11]: 0.000906 ± 4.5e-05 | peptide microarray binding signal [4, 12]: 0.00127 ± 1.3e-05

B5: H2B 7-19 A P A P K K G Sph Kac Kac A V T (peptide)
chain: APAPKKGSKKAVT
peptide microarray binding signal ([1]; peptide modifications: H2BS14ph H2BK15ac H2BK16ac, binder concentration: 50 nM): 0.00307 ± 0.00018 | peptide microarray binding signal ([1]; peptide modifications: H2BS14ph H2BK15ac H2BK16ac, binder concentration: 500 nM): 0.00848 ± 0.00083 | peptide microarray binding signal ([2]; peptide modifications: H2BS14ph H2BK15ac H2BK16ac, binder concentration: 10 nM): 0.00525 ± 0.00091 | peptide microarray binding signal ([2]; peptide modifications: H2BS14ph H2BK15ac H2BK16ac, binder concentration: 100 nM): 0.00312 ± 7.5e-05 | peptide microarray binding signal [3, 13]: 0.00427 ± 0.00019 | peptide microarray binding signal [3, 14]: 0.00108 | peptide microarray binding signal [4, 13]: 0.000876 ± 3.2e-05 | peptide microarray binding signal [4, 14]: 0.00104 ± 1.1e-05
